The source of these data is PubChem BioAssay (EPA / NIEHS).

Molecules are shown by their SMILES. Results filed as inconclusive are left out. The source holds several records for some structures; these can differ, active in one and inactive in another. Calls of active or inactive are those of the source. The calls were made as follows: active = hit-call score of the fitted dose curve at least 0.9, where 1 is the maximum; inconclusive = response in the unintended direction; inactive = score below 0.9.

One assay can be described thus: ACEA_AR_agonist_AUC_viability: ACEA Biosciences xCELLigence Real-Time Cell Analysis on Androgen Receptor Agonism for Viability (AID 2283775).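 As to AC50: viability read 80 hours after compound addition.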 In outline:
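Real-time impedance tracking of 22Rv1 growth, readings every 5 min for 5 h then hourly; area-under-curve viability endpoint at 80 hours, relative to DMSO. Compounds at eight concentrations, 1:4 steps, top 100 uM, n = 2.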
On to `O=[N+]([O-])c1c(Cl)c(Cl)c(Cl)c(Cl)c1Cl`, for which the AC50 was 58.6 µM (active).

Consider `CC(C)N(C(=O)COc1nnc(C(F)(F)F)s1)c1ccc(F)cc1`, for which the concentration at half-maximal activity (AC50) was 21.4 µM (active).

Consider `CCc1ccc(C(=O)NN(C(=O)c2cc(C)cc(C)c2)C(C)(C)C)cc1`, for which the AC50 is 50 µM (active).

With `O=C(O)CCCOc1ccc(Cl)cc1Cl`, the outcome was inactive.

Regarding `C[C@H]1[C@H](c2ccc(Cl)cc2)SC(=O)N1C(=O)NC1CCCCC1`, the concentration at half-maximal activity (AC50) was 73 µM (active).

On to `CC(C)(C)C(O)C(Oc1ccc(Cl)cc1)n1cncn1` (configuration not stated), for which the molecule was classed as inactive.

On to `ClC1C(Cl)C(Cl)C(Cl)C(Cl)C1Cl` (configuration not stated), for which the molecule was called inactive.

In the case of `O=[N+]([O-])/N=C1\NCCN1Cc1ccc(Cl)nc1`, the result was inactive.

As for `CCC(C)(C)C(=O)OC1=C(c2ccc(Cl)cc2Cl)C(=O)OC12CCCCC2`, the concentration at half-maximal activity (AC50) was 81.9 µM (active).

With `C#CCN1C(=O)COc2cc(F)c(N3C(=O)C4=C(CCCC4)C3=O)cc21`, the half-maximal activity concentration (AC50) is 50 µM (active).

Take `CC[C@H](C)[C@H]1O[C@]2(C=C[C@@H]1C)C[C@@H]1C[C@@H](C/C=C(\C)[C@@H](O[C@H]3C[C@H](OC)[C@@H](O[C@H]4C[C@H](OC)[C@@H](O)[C@H](C)O4)[C@H](C)O3)[C@@H](C)/C=C/C=C3\CO[C@@H]4[C@H](O)C(C)=C[C@@H](C(=O)O1)[C@]34O)O2` (tested in a mixture with another compound): the half-maximal activity concentration (AC50) is 4.08 µM (active).

On to `O=C(O)COc1ccc(Cl)cc1Cl`, for which the result was inactive.

For `O=C(NC(=O)c1c(F)cccc1F)Nc1ccc(OC(F)(F)C(F)OC(F)(F)F)c(Cl)c1` (configuration not stated), the molecule was classed as inactive.

Take `O=C(O)C(F)(F)C(F)(F)C(F)(F)C(F)(F)C(F)(F)C(F)(F)C(F)(F)F`: the result was inactive.

For the molecule `CCOC1Oc2ccc(OS(C)(=O)=O)cc2C1(C)C` (configuration not stated), the half-maximal activity concentration (AC50) is 25.7 µM (active).

For `CCN(CC)C(=O)SCc1ccc(Cl)cc1`, the half-maximal activity concentration (AC50) is 62.2 µM (active).

On to `CCC(C)(NC(=O)c1cc(Cl)c(C)c(Cl)c1)C(=O)CCl` (configuration not stated), for which the AC50 is 26.5 µM (active).

With `Cc1[nH]c(=O)n(C(C)(C)C)c(=O)c1Cl`, the call was inactive.

A short description of a further assay: ACEA_AR_antagonist_AUC_viability: ACEA Biosciences xCELLigence Real-Time Cell Analysis on Androgen Receptor Antagonism for Viability (AID 2283776).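 Also: 22Rv1 human prostate cancer cells growing on impedance electrode plates; hits lower the growth signal relative to DMSO meaning cytotoxicity.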 In outline: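 Real-time electrical impedance tracks 22Rv1 proliferation after continuous compound exposure (top 100 uM final, 1:4 steps, 8 concentrations). The 80 h area-under-curve serves as the cytotoxicity readout relative to DMSO.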
Regarding `O=[N+]([O-])c1c(Cl)c(Cl)c(Cl)c(Cl)c1Cl`, the concentration at half-maximal activity (AC50) was 50 µM (active).

On to `CC(C)N(C(=O)COc1nnc(C(F)(F)F)s1)c1ccc(F)cc1`, for which the AC50 is 50 µM (active).

Regarding `CNC(=O)Oc1ccccc1OC(C)C`, the outcome was inactive.

Consider `CCc1ccc(C(=O)NN(C(=O)c2cc(C)cc(C)c2)C(C)(C)C)cc1`, for which the AC50 is 50 µM (active).

`O=C(O)CCCOc1ccc(Cl)cc1Cl`: the molecule was classed as inactive.

For the molecule `C[C@H]1[C@H](c2ccc(Cl)cc2)SC(=O)N1C(=O)NC1CCCCC1`, the half-maximal activity concentration (AC50) is 12.4 µM (active).

For the molecule `CC(C)(C)C(O)C(Oc1ccc(Cl)cc1)n1cncn1` (configuration not stated), the AC50 was 39.9 µM (active).

Regarding `ClC1C(Cl)C(Cl)C(Cl)C(Cl)C1Cl` (configuration not stated), the concentration at half-maximal activity (AC50) was 37.8 µM (active) and the result was inactive.

Consider `O=[N+]([O-])/N=C1\NCCN1Cc1ccc(Cl)nc1`, for which the outcome was inactive.

Regarding `CCC(C)(C)C(=O)OC1=C(c2ccc(Cl)cc2Cl)C(=O)OC12CCCCC2`, the result was inactive.

Turning to `N#Cc1c(Cl)c(Cl)c(Cl)c(C#N)c1Cl`, the half-maximal activity concentration (AC50) was 3.7 µM (active).

As to `C#CCN1C(=O)COc2cc(F)c(N3C(=O)C4=C(CCCC4)C3=O)cc21`, the AC50 was 50 µM (active).

For the molecule `CC(C)(C)C(O)/C(=C\c1ccc(Cl)cc1Cl)n1cncn1` (configuration not stated), the AC50 was 20.3 µM (active).

For `CC[C@H](C)[C@H]1O[C@]2(C=C[C@@H]1C)C[C@@H]1C[C@@H](C/C=C(\C)[C@@H](O[C@H]3C[C@H](OC)[C@@H](O[C@H]4C[C@H](OC)[C@@H](O)[C@H](C)O4)[C@H](C)O3)[C@@H](C)/C=C/C=C3\CO[C@@H]4[C@H](O)C(C)=C[C@@H](C(=O)O1)[C@]34O)O2` (tested in a mixture with another compound), the half-maximal activity concentration (AC50) was 4.93 µM (active).

As for `O=C(O)COc1ccc(Cl)cc1Cl`, the molecule was classed as inactive.

On to `O=C(NC(=O)c1c(F)cccc1F)Nc1ccc(OC(F)(F)C(F)OC(F)(F)F)c(Cl)c1` (configuration not stated), for which the molecule was classed as inactive.

For the molecule `OCCOc1ccccc1`, the molecule was classed as inactive.

As for `O=C(O)C(F)(F)C(F)(F)C(F)(F)C(F)(F)C(F)(F)C(F)(F)C(F)(F)F`, the AC50 was 37.7 µM (active) and the result was inactive.

Regarding `CCOC1Oc2ccc(OS(C)(=O)=O)cc2C1(C)C` (configuration not stated), the half-maximal activity concentration (AC50) is 25.6 µM (active).

As for `CCN(CC)C(=O)SCc1ccc(Cl)cc1`, the AC50 was 65.8 µM (active).

Take `CCC(C)(NC(=O)c1cc(Cl)c(C)c(Cl)c1)C(=O)CCl` (configuration not stated): the AC50 was 22 µM (active).

As for `Cc1[nH]c(=O)n(C(C)(C)C)c(=O)c1Cl`, the molecule was classed as inactive.

What is called AC50 is the concentration at which the activity in the assay is half-maximal.
